Data taken from PubChem BioAssay (NCATS).
“And” between values parts separate entries of the source, which are not always exact repeats. Identical values can stand only once. Records with an inconclusive call do not appear. Where a call stands in place of a potency, no number is given. The source made the active and inactive calls. Calls come from the whole dose curve; as a rule, active = well fitted curve in the direction sought with a large enough effect; inconclusive = small, poorly fitted or top-dose-only effect, or another doubt; inactive = no such curve, though single readings can be large; an effect the other way counts as inactive or inconclusive.

Key:
[1] = Primary qHTS for inhibitors of nuclear receptor binding SET domain protein 2 (NSD2) in an isogenic RCH-ACV NSD2 p.E1099K mutant (9B) (AID 1645876); note: nearly all actives have a fitted effect of over 70% in size
[2] = Primary qHTS for inhibitors of nuclear receptor binding SET domain protein 2 (NSD2) in an RCH-ACV wild type WT cells (2C) (AID 1645877); note: nearly all actives have a fitted effect of over 70% in size
[3] = target: Glutathione peroxidase 1 (Homo sapiens) (UniProt P07203); experiment: Primary qHTS Assay for Inhibitors of Recombinant Selenoprotein Glutathione Peroxidase 1 (GPX1) (AID 1845191); note: nearly all actives have a fitted effect of over 65% in size
How it was run: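 GPX1 10 nM, GR 100 nM, GSH 1 mM, NADPH 0.5 mM, CHP 0.5 mM (final). 30-min cpd preincubation, RT. Ex340/Em450 read t=0, t=15 min.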
Potency is the fitted concentration of half-maximal effect.

Chain of Glutathione peroxidase 1 (Homo sapiens) (P07203 whole entry, looked up): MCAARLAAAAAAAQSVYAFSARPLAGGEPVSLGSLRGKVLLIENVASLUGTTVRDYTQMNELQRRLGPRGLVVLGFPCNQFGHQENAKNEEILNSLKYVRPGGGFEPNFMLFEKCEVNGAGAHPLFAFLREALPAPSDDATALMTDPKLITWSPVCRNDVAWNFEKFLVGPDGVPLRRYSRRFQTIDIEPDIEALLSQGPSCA

For C=C[C@H]1[C@H](O[C@@H]2O[C@H](CO)[C@@H](O)[C@H](O)[C@H]2O)OC=C(C(=O)OC)[C@H]1CC(=O)O, the Potency [1] was “inactive”, the Potency [2] was “inactive” and the Potency [3] was “inactive”.
In the case of C[C@H](O)[C@H](O)/C=C/c1cccc(O)c1CO, the Potency [1] is reported as “inactive”, the Potency [2] is reported as “inactive” and the Potency [3] is reported as “inactive”.
In the case of Cc1c2cc(c(C(=O)O)c1C)OC1OC(C(O)C(O)C1O)C(O)C(O)C1OC(O2)C(O)C(O)C1O (stereo not given), the Potency [1] is reported as “inactive”, the Potency [2] is reported as “inactive” and the Potency [3] is reported as “inactive”.
For C[C@@H]1O[C@@H](O[C@@H]2[C@@H](O)[C@H](O[C@H]3CC[C@@]4(C)C(CC[C@]5(C)C4CC=C4[C@@H]6CC(C)(C)CC[C@]6(C(=O)O[C@@H]6O[C@H](CO)[C@@H](O)[C@H](O)[C@H]6O)CC[C@]45C)C3(C)C)O[C@H](C(=O)O)[C@H]2O)[C@H](O)[C@H](O)[C@H]1O (stereo not given in full), the activity change, negative = viability loss [1] was -9.85% [at 9.23 µM] (inactive), the activity change, negative = cell killing [2] was -14.9% [at 9.23 µM] (inactive) and the Potency [3] was “inactive”.
With C[C@@H]1O[C@@H](O[C@H]2[C@@H](OC(=O)[C@]34CCC(C)(C)CC3C3=CCC5[C@@]6(C)C[C@H](O)[C@H](O[C@@H]7O[C@H](C(=O)O)[C@@H](O)[C@H](O)[C@H]7O)[C@@](C)(C(=O)O)C6CC[C@@]5(C)[C@]3(C)CC4)OC[C@H](O)[C@@H]2O)[C@H](O)[C@H](O)[C@H]1O[C@@H]1OC[C@@H](O)[C@H](O)[C@H]1O (stereo not given in full) the activity change, negative = viability loss [1] was -12% [at 9.23 µM] (inactive), the activity change, negative = cell killing [2] was -16.7% [at 9.23 µM] (inactive) and the Potency [3] was “inactive”.
In the case of Nc1nc2c(ncn2[C@@H]2O[C@@H]3COP(=O)(O)O[C@H]3[C@H]2O)c(=O)[nH]1, the Potency [1] is reported as “inactive”, the Potency [2] is reported as “inactive” and the Potency [3] is reported as “inactive”.
In the case of CC1(C)CC[C@]2(C(=O)O[C@@H]3O[C@H](CO[C@@H]4O[C@H](CO)[C@@H](O)[C@H](O)[C@H]4O[C@@H]4O[C@H](CO)[C@H](O)[C@H](O)[C@H]4O)[C@@H](O)[C@H](O[C@@H]4O[C@H](CO)[C@@H](O)[C@H](O)[C@H]4O)[C@H]3O)CC[C@]3(C)C(=CCC4[C@@]5(C)CC[C@H](O[C@@H]6OC[C@@H](O)[C@H](O)[C@H]6O)[C@@](C)(C(=O)O)C5CC[C@]43C)[C@@H]2C1 (stereo not given in full), the activity change, negative = viability loss [1] is reported as -8.77% [at 9.23 µM] (inactive), the activity change, negative = cell killing [2] is reported as -8.76% [at 9.23 µM] (inactive) and the outcome [3] is reported as “inactive [at 9.52 µM]”.
In the case of COc1cc2occc2c(O[C@@H]2O[C@H](CO)[C@@H](O)[C@H](O)[C@H]2O)c1CCC(=O)O, the Potency [1] is reported as “inactive”, the Potency [2] is reported as “inactive” and the Potency [3] is reported as 11100 nM (active).
With CC(=O)C=C=C1C(C)(C)CC(O[C@@H]2O[C@H](CO)[C@@H](O)[C@H](O)[C@H]2O)CC1(C)O (stereo not given in full) the Potency [1] was “inactive”, the Potency [2] was “inactive” and the Potency [3] was “inactive”.
With CC(C)O[C@@H]1O[C@H](CO)[C@@H](O)[C@H](O)[C@H]1O the Potency [1] was “inactive”, the Potency [2] was “inactive” and the Potency [3] was “inactive”.
For C/C=C/C(O)C1OC(=O)CC1Nc1ccc(C(=O)O)cc1 (stereo not given), the Potency [1] was “inactive”, the Potency [2] was “inactive” and the Potency [3] was “inactive”.
In the case of CC1CCC23COC(=O)C2=CC(O)CC3C1(C)CCC1=CC(O)OC1=O (stereo not given), the Potency [1] is reported as “inactive”, the Potency [2] is reported as “inactive” and the Potency [3] is reported as “inactive”.
For CO[C@H]1/C=C/C=C/C=C/C[C@H](OC(=O)[C@@H](C)NC(=O)C2CCCCC2)[C@H](C)[C@@H](O)/C(C)=C/CCc2cc(O)cc(c2)NC(=O)C1, the Potency [1] was 342 nM (active), the Potency [2] was 242 nM (active) and the Potency [3] was “inactive”.
With COc1c2ccoc2cc2oc(CO[C@@H]3O[C@H](CO)[C@@H](O)[C@H](O)[C@H]3O)cc(=O)c12 the Potency [1] was “inactive”, the Potency [2] was “inactive” and the Potency [3] was “inactive”.
For C[C@@H]1O[C@@H](O[C@H]2[C@H](O[C@H]3CC[C@@]4(C)C(CC[C@]5(C)C4CC=C4[C@@H]6CC(C)(C)CC[C@]6(C(=O)O[C@@H]6OC[C@H](O)[C@H](O)[C@H]6O[C@@H]6O[C@@H](C)[C@H](O[C@@H]7O[C@H](CO)[C@@H](O)[C@H](O)[C@H]7O)[C@H](O)[C@H]6O)[C@H](O)C[C@]45C)C3(C)C)O[C@H](CO)[C@@H](O[C@@H]3OC[C@@H](O)[C@H](O)[C@H]3O)[C@@H]2O)[C@H](O)[C@H](O)[C@H]1O (stereo not given in full), the activity change, negative = viability loss [1] was -6.56% [at 9.23 µM] (inactive), the activity change, negative = cell killing [2] was -15.2% [at 9.23 µM] (inactive) and the activity, negative = inhibition [3] was -13.9% [at 9.52 µM] (inactive).
In the case of CC(=O)c1ccc2c(c1)C(O)C(C(C)(C)O)O2 (stereo not given), the Potency [1] is reported as “inactive”, the Potency [2] is reported as “inactive” and the Potency [3] is reported as “inactive”.
With COC1CC(OC2CCC3(C)C(=CCC4C3C(OC(C)=O)C(OC(=O)/C=C/c3ccccc3)C3(C)C(C(C)O)CCC43O)C2)OC(C)C1OC1CC(OC)C(OC2OC(C)C(OC3OC(CO)C(O)C(O)C3O)C(OC)C2O)C(C)O1 (stereo not given) the activity change, negative = viability loss [1] was -12.2% [at 9.23 µM] (inactive), the activity change, negative = cell killing [2] was -17.6% [at 9.23 µM] (inactive) and the outcome [3] was “inactive [at 9.52 µM]”.
In the case of C=C[C@H]1C(O[C@@H]2O[C@H](CO)[C@@H](O)[C@H](O)[C@H]2O)OC=C2C(=O)N3CCc4c([nH]c5ccccc45)[C@H]3C[C@H]21 (stereo not given in full), the Potency [1] is reported as “inactive”, the Potency [2] is reported as “inactive” and the Potency [3] is reported as “inactive”.
With C=C1OC2CC(C(=O)O)C=CC2NC1=O (stereo not given) the Potency [1] was “inactive”, the Potency [2] was “inactive” and the Potency [3] was “inactive”.
With COC(=O)C1=CO[C@@H](O[C@@H]2O[C@H](CO)[C@@H](O)[C@H](O)[C@H]2O)C2C1C(=O)C[C@H]2C (stereo not given in full) the Potency [1] was “inactive”, the Potency [2] was “inactive” and the Potency [3] was “inactive”.
For C[C@H]1CC(=O)Nc2cccc(-c3cnn(C(C)(C)C)c3)c2N1, the Potency [1] was “inactive”, the Potency [2] was “inactive” and the Potency [3] was “inactive”.
For C=C(C(=O)O)[C@H]1C[C@]2(C)[C@@H](O)CC[C@]23O[C@H]1C[C@@H]3C, the Potency [1] was “inactive”, the Potency [2] was “inactive” and the Potency [3] was “inactive”.
For C=C(C)C1CCC(C)C12CC(O)C1(C)OC1C2OC(=O)C(N)CCC(=O)O (stereo not given), the Potency [1] was “inactive”, the Potency [2] was “inactive” and the Potency [3] was “inactive”.
In the case of COc1cc(O)cc(C)c1C(=O)O[C@@H]1[C@H](O)[C@@H](CO)O[C@H]1n1ccc(=O)[nH]c1=O, the Potency [1] is reported as “inactive”, the Potency [2] is reported as “inactive” and the Potency [3] is reported as “inactive”.
For CC(=O)OC1C[C@]2(C)C(O)CC(C)=C[C@H](OC(=O)c3ccc(O)cc3)C2[C@]1(O)C(C)C (stereo not given in full), the Potency [1] was “inactive”, the Potency [2] was “inactive” and the Potency [3] was “inactive”.
In the case of COC(=O)[C@@H](O)[C@H]1[C@@]2(C)CC3(O)[C@@H](C(=O)[C@H]2O)[C@]24O[C@]25CC(=O)O[C@@H](c2ccoc2)[C@]5(C)CCC4[C@]13C (stereo not given in full), the Potency [1] is reported as “inactive”, the Potency [2] is reported as “inactive” and the Potency [3] is reported as “inactive”.
In the case of CC1=CC(=O)CC(C)(C)C1/C=C/C(C)O[C@@H]1O[C@H](CO)[C@@H](O)[C@H](O)[C@H]1O[C@@H]1OC[C@](O)(CO)[C@H]1O (stereo not given in full), the Potency [1] is reported as “inactive”, the Potency [2] is reported as “inactive” and the Potency [3] is reported as “inactive”.
For Cc1c(C(=O)N2CCOc3ccc(-c4ccc(N)nc4)cc3C2)ccc(S(C)(=O)=O)c1F, the Potency [1] was 817 nM (active) and 1.32 µM (active), the Potency [2] was 1.83 µM (active) and 3.32 µM (active) and the Potency [3] was “inactive”.
With C=C1C(=O)O[C@H]2C1[C@H](OC(=O)/C(=C/CO)COC(=O)/C(C)=C/CO)CC(=C)[C@@H]1CC(=O)[C@@H](C)[C@@H]12 (stereo not given in full) the Potency [1] was 3550 nM (active), the Potency [2] was 1780 nM (active) and the Potency [3] was “inactive”.
With OC[C@H]1O[C@@H](O[C@H]2[C@H](OCCc3ccccc3)O[C@H](CO)[C@@H](O)[C@@H]2O)[C@H](O)[C@@H](O)[C@@H]1O the Potency [1] was “inactive”, the Potency [2] was “inactive” and the Potency [3] was “inactive”.
With CC1(C)CC[C@]2(C(=O)O)CC[C@]3(C)C(=CCC4[C@@]5(C)CC[C@H](O[C@@H]6O[C@H](CO)[C@@H](O)[C@H](O)[C@H]6O[C@@H]6O[C@H](CO)[C@@H](O)[C@H](O)[C@H]6O)[C@@](C)(CO)C5CC[C@]43C)[C@@H]2C1 (stereo not given in full) the Potency [1] was “inactive”, the Potency [2] was “inactive” and the Potency [3] was “inactive”.
In the case of CC1CC(=O)C2=C(CCC3(O)C(O)c4c(O)cccc4C(=O)C23O)C1 (stereo not given), the Potency [1] is reported as “inactive”, the Potency [2] is reported as “inactive” and the Potency [3] is reported as “inactive”.
With CC1(C)CCCC2(C)C(C(=O)O)=CCC12 (stereo not given) the Potency [1] was “inactive”, the Potency [2] was “inactive” and the Potency [3] was “inactive”.
In the case of C/C(=C\CCC(C)CCO)C(=O)OC1(C)CCC2C(C(=O)O)=COC(OC3OC(CO)C(O)C(O)C3O)C21 (stereo not given), the Potency [1] is reported as “inactive”, the Potency [2] is reported as “inactive” and the Potency [3] is reported as “inactive”.
In the case of Cc1[nH]nc(C(F)(F)F)c1Cc1sc2c(c1C(=O)N1C[C@](C)(O)CO1)c(=O)n(C)c(=O)n2C(C)C, the Potency [1] is reported as “inactive”, the Potency [2] is reported as “inactive” and the Potency [3] is reported as “inactive”.
For CC1=C(COC2OC(CO)C(O)C(O)C2O)C(C(CO)C(=O)O)CC1 (stereo not given), the Potency [1] was “inactive”, the Potency [2] was “inactive” and the Potency [3] was “inactive”.
With FC(F)(F)c1ccc(Nc2nc(-c3c(C(F)(F)F)nc4ccccn34)cs2)cc1 the Potency [1] was 417 nM (active), the Potency [2] was 372 nM (active) and the Potency [3] was “inactive”.
In the case of C=CC1(C)CC(OC(=O)/C(C)=C\COC(C)=O)C(C(=C)C(=O)O)C(O)C1C(=C)CO (stereo not given), the Potency [1] is reported as “inactive”, the Potency [2] is reported as “inactive” and the Potency [3] is reported as “inactive”.
With CC1OC(O[C@H]2CC[C@@]3(C)C(CC[C@]4(C)C3CC=C3C5CC(C)(C)CC[C@]5(C(=O)OC5OC(CO)C(OC6OC(COC7OCC(O)C(O)C7O)C(O)C(O)C6O)C(O)C5O)CC[C@]34C)C2(C)C)C(O)C(O)C1OC1OCC(OC2OCC(O)C(O)C2O)C(O)C1O (stereo not given in full) the outcome [1] was “inactive [at 9.23 µM]”, the activity change, negative = cell killing [2] was 2.24% [at 9.23 µM] (inactive) and the activity, negative = inhibition [3] was -21.4% [at 9.52 µM] (inactive).
In the case of COC(=O)CC(C)(O)CC(=O)OCc1ccc(O[C@@H]2O[C@H](CO)[C@@H](O)[C@H](O)[C@H]2O)cc1 (stereo not given in full), the Potency [1] is reported as “inactive”, the Potency [2] is reported as “inactive” and the Potency [3] is reported as “inactive”.
